High-throughput results deposited in PubChem BioAssay by several laboratories.
MLLE-PAM2 inh – inhibitors of PABP1 MLLE–PAM2 peptide binding, primary screen, biochemical, fluorescence polarization, FITC-PAM2, GST-MLLE; Polyadenylate-binding protein 1 (Homo sapiens), P11940; inhibition, % at 20 µM; 360,000 tested, 0.36% active; AID 588489, 2011; in the data active means inhibition above about 35%, passing the limit was not always enough;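 further: plate controls were DMSO wells with GST-MLLE for no effect and wells lacking GST-MLLE protein for full effect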
PABP polyA inh – PABP poly(A) RNA binding inhibitors, primary screen, biochemical, fluorescence polarization, uHTS; AID 2014, 2009; inhibition, % at 35 µM; 290,000 tested, 1% active;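 further: calls also rest on retests at 20 µM and on dose response follow-up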
eIF4H FP inh – human eIF4H binding inhibitors, primary screen, translation initiation inhibitor project, biochemical, uHTS, fluorescence polarization | Eukaryotic translation initiation factor 4H (Homo sapiens), Q15056 | 290,000 tested, 0.94% active | inhibition, % at 35 µM | eIF4H fluorescence polarization binding assay;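 further: calls also rest on retests at 20 µM and on dose response follow-up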
PERK inhibitor – block of dimerizer-induced PERK translation repression, primary screen, PERK inhibitor project, CHO PERK-DD cells, SEAP luminescence, HTS | inhibition, % at 5.6 µM | 220,000 tested, 0.17% active | CHO PERK-DD fusion, SEAP luminescence translation reporter | AID 1416, 2008;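 active means inhibition above the mean inhibition of all tested compounds plus 3 SD, set separately per screening campaign, cut at about 2.9% in these data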;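 further: PERK kinase domain activated by AP20187 dimerizer at 100 nM; 0% = DMSO with dimerizer and 100% = rapamycin at 8.4 µM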
eIF4E-4G inh – eIF4E–eIF4G protein interaction inhibitors, primary screen, biochemical, uHTS, TR-FRET, eIF4GI fragment. Eukaryotic translation initiation factor 4E (Mus musculus) + Eukaryotic translation …. TR-FRET eIF4E-eIF4GI(517-606) binding, 2 h. inhibition, % at 21.7 µM. 220,000 tested, 0.37% active;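 active means inhibition above about 30%, limit read from the data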;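 further: 0% = full FRET control wells and 100% = background wells lacking eIF4GI fragment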
* = called active by the depositor; ? = inconclusive; . = not tested or not shown; + = active, no number. Compounds with a hit are over-represented: about 1.6% of the library has one in this group of screens. Unless noted, how the calls were made is not given here.

SMILES | MLLE-PAM2 inh | PABP polyA inh | eIF4H FP inh | PERK inhibitor | eIF4E-4G inh
CCN(CC)S(=O)(=O)c1cccc(-c2nnc(SCC(=O)c3cc(C)n(C4CC4)c3C)o2)c1 | -112.7 | 86.5* | 70.3* | . | .
N=C1S/C(=C\c2ccc(-c3ccccc3C(=O)O)o2)C(=O)N1c1ccc2c(c1)OCO2 | -72.4 | 62.8* | 87.3* | 1.6 | 8.1
O=C(c1ccco1)N1CCN(C(=O)c2cc(-c3ccccn3)nc3ccc(Cl)cc23)CC1 | -1.3 | 98.8 | 99.9* | -0.7 | 0.3
O=C(Nc1sc2c(c1C(=O)O)CCC2)C(=O)N1CCOCC1 | 11.0 | 22.7* | 85.5* | . | .
Cc1ccc(C2C(C#N)=C3N=C(N)c4ccccc4N3C3=C2C(=O)CCC3)cc1 (stereo not drawn) | 1.4 | 45.0 | ? | -1.1 | 1.2
CC1(C)C(=O)Nc2ccccc2N1C(=O)COC(=O)/C=C/c1ccc(OC(F)F)cc1 | -5.2 | . | . | . | .
Cc1c(C=O)c2ccccn2c1C(=O)c1cccs1 | 31.8 | 15.7* | 94.1* | -0.7 | 1.1
CC(=O)c1ccc(OCC(=O)OC(C)C(=O)NC2CCCCC2)cc1 (stereo not drawn) | 3.9 | . | . | . | .
Cc1ccc(-n2nnnc2-c2ccccc2)cc1 | 9.6 | 3.7 | 0.8 | 0.8 | -2.3
O=C(NC(=S)Nc1ccccc1O)c1ccccc1Cl | 43.9* | -5.9 | 0.8 | 0.0 | -0.9
CCn1c2ccccc2c2nnc(SCc3ccc(C(=O)OC)o3)nc21 | 41.3* | -1.6 | -3.4 | -0.1 | 1.1
COc1ccc(-n2sc3ccc(F)cc3c2=O)cc1 | 40.7* | . | . | . | .
Cc1ccc(S(=O)(=O)N2CCCCC2)cc1NC(=O)c1ccc2c(c1)OCO2 | 13.0 | 26.8 | 3.9 | -0.5 | -0.7
N#Cc1c(SCC(=O)Nc2nccs2)sc2c(O)cc(=O)[nH]c12 | -23.2 | 37.8* | 68.4* | . | .
COc1ccc(OCC(=O)Nc2ccccc2C(=O)N2CCOCC2)cc1 | -11.2 | 90.3* | + | 0.1 | -0.3
C=C(C)C(=O)Nc1ccc2c(c1)OCCOCCOCCO2 | 1.4 | 48.9* | 90.2* | 1.8 | 5.2
COc1ccc2c(c1)N(C)/C(=C/c1cccc[n+]1C)S2 | -137.9 | 35.0 | -0.8 | . | .
CCn1c(SCC(=O)Nc2ccc(C(C)=O)cc2)nc2nc3c(cc2c1=O)CCCC3 | -6.6 | 0.6 | -4.3 | 1.1 | 51.4*
O=C(Cc1cnn(-c2ccccc2)c1)c1ccc(O)c(O)c1O | 20.5 | 53.5* | 85.5* | -0.5 | 5.5
O=C(CSc1nc2[nH]ncc2c(=O)[nH]1)Nc1nccs1 | . | 51.6* | + | 2.6 | -5.0
O=C(NCCC(=O)N(Cc1ccco1)Cc1cccs1)c1ccc(Br)cc1 | 12.4 | . | . | . | .
O=C(O)c1ccc(OS(=O)(=O)c2ccc(Cl)s2)c(Cl)c1 | 6.2 | . | . | . | .
Cc1cc(/C=C2/C(=N)N3C(=NC2=O)SN=C3S(C)(=O)=O)c(C)n1-c1ccccc1F | 12.1 | 3.7 | 17.1 | 3.4* | 31.4*
O=C(Sc1cccc2cccnc12)c1ccccc1Br | 36.9* | 5.4 | -5.7 | . | .
CC(C)OC(=O)c1nn2c(C(F)(F)F)cc(-c3ccc(Br)o3)nc2c1Br | 26.4 | 72.3* | 44.4* | -1.1 | 1.0
SMILES | MLLE-PAM2 inh | PABP polyA inh | eIF4H FP inh | PERK inhibitor | eIF4E-4G inh
COCCNC(=S)N(CCCN(C)C)Cc1cc2cc3c(cc2[nH]c1=O)OCCO3 | -79.6 | 3.6 | 9.7 | . | .
O=C(Cn1cc(COc2ccc(Br)cc2[N+](=O)[O-])nn1)c1ccc(O)cc1 | -8.4 | . | . | . | .
Cc1cc(C)n2c(SCC(=O)Nc3ccccc3C#N)nnc2n1 | -4.4 | . | . | . | .
CC(C)(C)C(=O)Nc1c2c(nn1-c1ccc(F)cc1)CSC2 | 36.6* | 4.5 | 4.8 | . | .
COc1ccc(C(C)(C)C)cc1NC(=S)NCCN1CCOCC1 | 5.3 | 57.3* | -1.7 | 0.6 | -2.1
Cc1c(C(=O)C(=O)NCCc2ccc(S(N)(=O)=O)cc2)c2ccccc2n1C | -5.5 | + | 93.2* | 1.1 | 20.3
COc1cccc(CN(CC(=O)NC2CCCC2)C(=O)c2csnn2)c1 | 14.8 | -2.8 | -5.5 | . | .
O=C(c1cccc(S(=O)(=O)N2CCCC2)c1)N1CCN(S(=O)(=O)c2cccc(Cl)c2)CC1 | -7.6 | . | . | . | .
CCOC(=O)C(=CN=C(N)Nc1nc2ccccc2o1)C(=O)OCC | 8.6 | -2.2 | 12.4 | 1.6 | 0.6
COc1ccccc1N1CCN(/N=C/c2ccccc2C(=O)O)CC1 | 7.4 | 25.3 | 12.6 | . | .
O=C(O)C(O)c1ccccc1 (stereo not drawn) | -7.2 | 6.8 | -7.6 | 1.6 | 3.3
CO/N=C/C1C(=O)NN=C1c1ccccc1 (stereo not drawn) | 4.6 | 92.7* | ? | 0.1 | 2.3
CCn1c(SCC(=O)O)nc2sc3c(c2c1=O)CCC3 | 10.6 | 37.0 | 48.1 | -0.3 | 11.9
CCOC(=O)C1(C)CCCN(C(=O)c2ccccc2OC(F)(F)F)C1 (stereo not drawn) | -5.1 | . | . | . | .
Cc1ccc2c(c1)c(=O)c1c3n2CCN(C(=O)CCl)C3CC1 (stereo not drawn) | 8.0 | 35.4* | ? | -0.1 | 1.4
CCC(C(=O)OCC(=O)Nc1cc(OC)ccc1OC)c1ccccc1 (stereo not drawn) | -13.1 | 50.4* | -5.6 | 0.7 | -4.6
CCOC(=O)C(CSCC(=O)c1ccc(Cl)cc1Cl)NC(=O)OC(C)(C)C (stereo not drawn) | 48.7* | 3.1 | -7.2 | 0.3 | -1.0
COc1ccc2c(c1)C(=O)C1NC(=O)NC(=O)C1(Br)N2 (stereo not drawn) | 7.9 | . | . | . | .
Cc1nn(CCCC(=O)NCc2ccc(F)cc2)c(=O)c2nccn12 | -14.9 | 1.0 | -2.5 | . | .
Cc1ccc(NC2=CC(=O)CC(c3ccco3)C2)c(N)c1 (stereo not drawn) | -3.7 | 99.0* | 103.6* | -0.1 | -1.6
Cc1cc(O)c(C=Nc2ccc(N3CCOCC3)cc2)c(C)c1Cl | -47.7 | 91.0* | 58.0 | . | .
O=[N+]([O-])c1ccc(N/N=C/c2cccc(O)c2O)c(S(=O)(=O)N2CCOCC2)c1 | -9.3 | -5.4 | 7.8 | 0.0 | 2.7
Cc1ccc2cc(C#N)c(N3CCCN(C(=O)C4CCCO4)CC3)nc2c1C (stereo not drawn) | -4.2 | 106.8* | 93.8* | -0.7 | 0.6
